VACV Venus inh: vaccinia inhibition (Venus reporter). Vaccinia virus Venus reporter expression, fluorescence. Potency, µM (titrated, usually from 36.5 µM), inactives show top-dose activity change, negative = inhibition, most hits filed as inhibitors. 330,000 compounds, 0.46% hits; calls by dose curve; tested in A549 cells; further: nearly all actives have a fitted effect of over 30% in size
VACV mCherry inh: inhibitors of vaccinia virus infection (mCherry reporter signal); Potency, µM (doses to about 36.5 µM), without a hit: at the top dose activity change, negative = inhibition, most hits filed as inhibitors; Vaccinia virus mCherry reporter infection, fluorescence; 310,000 compounds, 0.63% hits; calls by dose curve; tested in A549 cells; further: nearly all actives have a fitted effect of over 35% in size
Lassa entry inh: blocks Lassa virus binding to or entry into cells; Lassa virus pseudotype entry inhibition, cell reporter; Potency, µM (doses to about 37.9 µM), for inactives: top-dose activity change, negative = inhibition, most hits filed as inhibitors; 300,000 compounds, 1.2% hits; AID 540256; calls by dose curve; tested in HEK293 cells; further: nearly all actives have a fitted effect of over 50% in size
MARV entry inh: Marburg virus entry inhibition. 300,000 compounds, 1.8% hits. Marburg virus pseudotyped entry inhibition, cell reporter. AID 540276. Potency, µM (series often up to 37.8 µM), for the others: at the highest dose activity change, negative = inhibition, usual class: inhibitors; calls by dose curve; tested in HEK293 cells
Starred values were filed as active, the others as inactive; i = inactive; ? = inconclusive; / = no result given; [ ] = another dose, or the depositor's remark. Most compounds without a hit are left out; they make up all but 2.5% or so of the library. On the % scale 0 is the no-effect control and ±100 the full control effect; potency means the concentration at half of the fitted maximal effect.

SMILES	VACV Venus inh	VACV mCherry inh	Lassa entry inh	MARV entry inh
COC(=O)[C@H]1[C@H](C)[C@@]2(O)c3ccccc3N(C)[C@@]1(C)[C@H]2O	/	/	/	-24.9%[14.2 µM]
COc1ccc(OC)c(C(=O)N(Cc2cc3cccc(C)c3nc2N2CCC(O)CC2)C2CC2)c1	-11.9%	-13.2%	/	/
CCOP(=O)(CCP(=O)(OCC)OCC)OCC.C[CH2][Sn]([Cl])([Cl])[CH2]C	-23.4%	-6.1%	12.6µM*	?
Cc1cccc(-c2nnc(SCCC(=O)O)o2)c1	0.1%	-6.5%	1.26µM*	?
Cc1ncc2c(c1CNC(=O)c1cncs1)CCN(C(=O)c1ccc(C(F)(F)F)cc1)C2	-0.8%	-7.4%	/	/
CCN(CC)C(=O)[C@H]1CC(CC(=O)NC/C=C(\C)CCC=C(C)C)C(=O)N2CCc3c([nH]c4ccc(OC)cc34)[C@]12C (stereo partly drawn)	?	12.6µM*	/	1.3%
COc1ccc(O)c(/C=N/NC(=O)CN2CCS(=O)(=O)CC2)c1	-1.4%	3.16µM*	-4.4%[46.1 µM]	10.8%[46.1 µM]
COc1cc2c(cc1OC)[C@@H]1C(=O)c3ccc4oc(C(C)C)cc4c3OC1CO2 (stereo partly drawn)	?	-23.5%	/	/
O=C(CNC(=O)C1CCCCC1)OCC(=O)c1ccc(C2CCCCC2)cc1	-6.4%	30.0%	/	/
Cc1ccnc2c(N)cccc12	0.1%	-7.7%	/	/
CCN(CC)C1=CC(=[N+]2CCCC2)CC(C)(C)C1	-13.8%	-26.9%	?	1.26µM*
CCc1ccccc1N(CC)C(=O)CCc1nc(-c2ccc(C)cc2)no1	-25.1%	/	10µM*	?
N#Cc1c2c(c(Cl)n3c1nc1ccccc13)CCCC2	?	-27.3%	/	/
O=C(O)c1cc(NS(=O)(=O)c2ccc(NC3CCCCC3)c([N+](=O)[O-])c2)cc(C(=O)O)c1	-1.8%	-18.0%	20.2%[46.1 µM]	-0.5%[46.1 µM]
O=C(CN1CCOCC1)c1cccc2ccccc12	1.0%	3.2%	?	1.6%
CCCCCCC(=O)Nc1nc(C)c(-c2csc(Nc3ccc(Cl)cc3)n2)s1	?	5.01µM*	/	/
CCC(CC)C(=O)Nc1nc(-c2ccc3c(c2)CCN3C(=O)C2CC2)c(C)s1	-21.4%	/	11.2µM*	?
COc1ccc(CN(C(=O)CSc2nnc(-c3ccc(F)cc3)o2)c2ccc(F)cc2)cc1	-27.0%	?	?	6.3%
COc1ccc2cc(CNCc3ccccc3Cl)c(N3CCCC(CO)C3)nc2c1 (stereo not drawn)	7.9%	-6.4%	/	/
C#CCCCON=C1C[C@@H](O)[C@H](O)[C@H]2[C@@H]3C(=O)N(c4ccc(F)cc4F)C(=O)[C@@H]3CC[C@H]12	/	/	/	-6.1%[14.2 µM]
COc1ccccc1N1CCN(C(=O)c2ccc3c(c2)N(Cc2ccccc2)C(=O)c2ccccc2S3(=O)=O)CC1	-14.2%	-15.1%	-22.8%[46.1 µM]	8.91µM*
O=C(Cc1ccc(Br)cc1)NO	-8.7%	i	/	/
Cc1cc(C(=O)OCC(=O)NCc2ccco2)c(C)n1-c1ccc(F)cc1	?	/	10µM*	?
CCN1CCc2c(sc(NC(=O)c3ccc(S(=O)(=O)N4CCOCC4)cc3)c2C(=O)OC)C1	-29.1%	?	?	10µM*
COc1cccc(CCNc2ncnc3sc(C(=O)N4CCOCC4)c(C)c23)c1	-15.1%	i	/	/
SMILES	VACV Venus inh	VACV mCherry inh	Lassa entry inh	MARV entry inh
CCOc1ccc(C(=O)Nc2ccc3nc(SCc4ccccc4)sc3c2)cc1	10µM*	?	3.3%[46.1 µM]	2.0%[46.1 µM]
CN1CCN(C(c2ccc(Cl)cc2)c2cc(Cl)c3cccnc3c2O)CC1 (stereo not drawn)	-25.4%	-26.5%	10µM*	?
CO[C@H]1[C@H](NC(=O)c2ccsc2)c2ccccc2C12CCN(Cc1cccc3ncccc13)CC2	-4.4%	-13.3%	/	/
O=[N+]([O-])c1ccc(Cl)c2cccnc12	-25.9%	?	-27.4%[46.1 µM]	?
Cn1nc(-c2ccc(F)cc2)nc2c(=O)n(C)c(=O)nc1-2	2.82µM*	0.631µM*	/	/
Cc1sc(NC(=O)CN2CCOCC2)nc1-c1ccc2c(c1)CCN2S(=O)(=O)c1ccccc1	?	?	?	13µM*
Oc1c(C(c2ccccn2)N2CCCCC2)cc(Cl)c2cccnc12 (stereo not drawn)	2.9%[7.34 µM]	?	/	/
BrC(=C\c1ccccc1)/C=N/Nc1nc(N2CCOCC2)nc(N2CCOCC2)n1	-16.1%	-2.0%	-17.1%	7.94µM*
CSc1ncccc1C(=O)NCC1Cc2cc(-c3cnccn3)cc(Cl)c2O1 (stereo not drawn)	-12.5%	i	/	/
CC(CCN1CCc2nc(-c3ccccc3)c(-c3ccccc3)cc2C1)=NOC[C@@H](O)[C@H]1O[C@@H]2OC(C)(C)O[C@H]2[C@@H]1O	/	/	/	25.9%[14.2 µM]
O=C(CNC(=O)c1ccccc1O)N/N=C/c1cc(Br)ccc1OC(=O)/C=C/c1ccco1	-22.4%	?	5.62µM*	?
Oc1ccccc1CN1CCCN(Cc2ccccc2O)C1	/	/	7.3µM*	1.46µM*

High-throughput results as filed in PubChem.
